Of roughly 7,900 targets only a part is listed; those with a hit were picked by preference. About 0.6% of all pairs of compound and target were hits. Values without a mark were called inactive.
Experiments:
Assay in all cases: log2 fold change, soluble protein after heating vs DMSO (PISA); higher = thermal stabilisation; K562 cells, 10 uM, 30 min; active = over 0.2 and 3.5 SD of the protein, either way, in both replicates (recomputed)
YAE1 = YAE1 (UniProt Q9NRH1)
Procedure, shortened: (§1)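 K562 cells at 2×10^6 cells/mL were given 10 μM compound for 30 min. Aliquots then went through 3 min of heating across 48°C-58°C, were pooled, and were extracted in PBS with 0.5% NP-40 at 4°C, and the supernatant after 21,000xg for 90 min was quantified by TMTpro 16plex LC-MS/MS with channel sums equalised. Thermal stability relative to control samples, from duplicates, is given as log2 fold change.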

YBX1 = YBX1 (UniProt P67809)
Chain of YBX1 (P67809 whole entry, looked up): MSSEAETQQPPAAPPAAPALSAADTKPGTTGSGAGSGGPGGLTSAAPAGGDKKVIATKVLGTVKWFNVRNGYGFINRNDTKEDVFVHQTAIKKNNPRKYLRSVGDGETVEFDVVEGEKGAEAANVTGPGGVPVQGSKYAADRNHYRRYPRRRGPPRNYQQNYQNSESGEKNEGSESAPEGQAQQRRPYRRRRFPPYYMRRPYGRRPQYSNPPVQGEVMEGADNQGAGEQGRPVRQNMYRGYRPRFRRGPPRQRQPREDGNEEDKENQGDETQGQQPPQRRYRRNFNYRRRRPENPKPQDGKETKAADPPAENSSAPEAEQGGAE
Procedure, shortened: as §1

YES1 = YES1 (UniProt P07947)
Procedure, shortened: as §1

YIPF4 = YIPF4 (UniProt Q9BSR8)
Chain of YIPF4 (Q9BSR8 whole entry, looked up): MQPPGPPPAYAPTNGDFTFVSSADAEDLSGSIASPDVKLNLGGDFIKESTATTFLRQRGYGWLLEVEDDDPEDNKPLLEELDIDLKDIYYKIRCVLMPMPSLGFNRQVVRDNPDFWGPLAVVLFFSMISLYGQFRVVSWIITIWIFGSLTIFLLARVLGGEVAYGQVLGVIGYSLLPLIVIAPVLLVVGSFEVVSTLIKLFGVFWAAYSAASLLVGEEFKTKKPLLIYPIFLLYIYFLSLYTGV
Procedure, shortened: as §1

YIPF5 isoform 3 = YIPF5 isoform 3 (UniProt Q969M3)
Chain of YIPF5 isoform 3 (Q969M3 whole entry, looked up, canonical isoform): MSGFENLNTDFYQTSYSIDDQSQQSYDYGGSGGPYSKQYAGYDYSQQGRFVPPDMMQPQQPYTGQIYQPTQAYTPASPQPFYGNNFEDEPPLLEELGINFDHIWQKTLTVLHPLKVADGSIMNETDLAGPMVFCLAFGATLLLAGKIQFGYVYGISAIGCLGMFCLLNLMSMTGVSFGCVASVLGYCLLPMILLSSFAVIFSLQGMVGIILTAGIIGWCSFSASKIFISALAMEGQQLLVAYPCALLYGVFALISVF
Procedure, shortened: as §1

YIPF6 = YIPF6 (UniProt Q96EC8)
Procedure, shortened: as §1

YLPM1 = YLPM1 (UniProt P49750)
Chain of YLPM1 (P49750 whole entry, looked up): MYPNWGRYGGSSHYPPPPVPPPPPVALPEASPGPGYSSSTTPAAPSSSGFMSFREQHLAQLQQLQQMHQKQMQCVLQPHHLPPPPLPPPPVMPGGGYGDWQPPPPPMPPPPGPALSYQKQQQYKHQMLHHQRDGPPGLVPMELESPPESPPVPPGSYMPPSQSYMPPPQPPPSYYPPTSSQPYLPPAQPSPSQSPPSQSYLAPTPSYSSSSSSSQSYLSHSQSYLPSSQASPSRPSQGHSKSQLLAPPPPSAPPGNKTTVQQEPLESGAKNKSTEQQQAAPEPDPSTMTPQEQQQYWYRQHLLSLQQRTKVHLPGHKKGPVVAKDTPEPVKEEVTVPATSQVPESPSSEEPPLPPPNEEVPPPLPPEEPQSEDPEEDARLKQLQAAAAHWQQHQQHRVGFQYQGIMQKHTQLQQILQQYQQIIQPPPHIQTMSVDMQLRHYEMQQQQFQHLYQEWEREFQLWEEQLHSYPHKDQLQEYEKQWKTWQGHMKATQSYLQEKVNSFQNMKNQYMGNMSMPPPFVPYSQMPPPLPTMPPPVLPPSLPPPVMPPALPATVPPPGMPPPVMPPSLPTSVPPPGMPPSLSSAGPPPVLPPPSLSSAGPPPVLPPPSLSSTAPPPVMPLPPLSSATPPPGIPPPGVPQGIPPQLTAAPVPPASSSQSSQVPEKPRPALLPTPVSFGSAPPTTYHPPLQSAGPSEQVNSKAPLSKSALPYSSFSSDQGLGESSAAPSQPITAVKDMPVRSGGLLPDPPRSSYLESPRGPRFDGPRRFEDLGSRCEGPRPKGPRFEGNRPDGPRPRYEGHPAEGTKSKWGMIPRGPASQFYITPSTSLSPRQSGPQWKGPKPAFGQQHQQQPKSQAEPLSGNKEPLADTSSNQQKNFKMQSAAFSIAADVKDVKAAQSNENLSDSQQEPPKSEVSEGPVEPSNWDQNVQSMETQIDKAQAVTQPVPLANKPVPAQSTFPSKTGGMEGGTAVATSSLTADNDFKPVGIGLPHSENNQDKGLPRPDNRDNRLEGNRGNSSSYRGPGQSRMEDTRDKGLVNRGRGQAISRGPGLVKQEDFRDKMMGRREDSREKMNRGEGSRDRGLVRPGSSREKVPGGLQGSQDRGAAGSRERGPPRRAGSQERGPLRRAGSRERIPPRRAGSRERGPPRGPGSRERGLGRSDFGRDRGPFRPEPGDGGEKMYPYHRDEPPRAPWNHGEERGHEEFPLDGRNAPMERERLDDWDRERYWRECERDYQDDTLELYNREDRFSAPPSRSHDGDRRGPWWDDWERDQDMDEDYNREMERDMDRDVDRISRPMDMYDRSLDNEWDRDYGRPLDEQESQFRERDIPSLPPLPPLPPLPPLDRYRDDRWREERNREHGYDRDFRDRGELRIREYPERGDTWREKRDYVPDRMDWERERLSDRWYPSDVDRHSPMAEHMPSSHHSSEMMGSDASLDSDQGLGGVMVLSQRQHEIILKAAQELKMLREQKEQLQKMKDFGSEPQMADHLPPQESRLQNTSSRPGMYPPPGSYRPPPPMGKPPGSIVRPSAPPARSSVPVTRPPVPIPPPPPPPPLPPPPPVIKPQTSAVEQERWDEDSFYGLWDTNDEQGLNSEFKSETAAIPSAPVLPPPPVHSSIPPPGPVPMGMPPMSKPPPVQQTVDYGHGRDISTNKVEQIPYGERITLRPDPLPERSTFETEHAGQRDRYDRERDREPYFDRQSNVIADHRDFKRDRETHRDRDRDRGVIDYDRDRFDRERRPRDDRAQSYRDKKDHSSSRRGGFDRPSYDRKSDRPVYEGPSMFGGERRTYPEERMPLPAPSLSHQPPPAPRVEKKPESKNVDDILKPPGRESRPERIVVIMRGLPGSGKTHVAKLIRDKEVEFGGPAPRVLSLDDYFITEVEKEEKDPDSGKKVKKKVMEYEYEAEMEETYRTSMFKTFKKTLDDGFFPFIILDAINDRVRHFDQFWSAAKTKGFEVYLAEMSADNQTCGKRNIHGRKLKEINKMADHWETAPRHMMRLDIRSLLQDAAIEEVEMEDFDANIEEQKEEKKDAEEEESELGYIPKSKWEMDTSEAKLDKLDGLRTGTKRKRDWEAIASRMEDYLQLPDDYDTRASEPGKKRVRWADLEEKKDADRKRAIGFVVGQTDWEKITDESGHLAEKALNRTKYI
Procedure, shortened: as §1

YOD1 = YOD1 (UniProt Q5VVQ6)
Chain of YOD1 (Q5VVQ6 whole entry, looked up): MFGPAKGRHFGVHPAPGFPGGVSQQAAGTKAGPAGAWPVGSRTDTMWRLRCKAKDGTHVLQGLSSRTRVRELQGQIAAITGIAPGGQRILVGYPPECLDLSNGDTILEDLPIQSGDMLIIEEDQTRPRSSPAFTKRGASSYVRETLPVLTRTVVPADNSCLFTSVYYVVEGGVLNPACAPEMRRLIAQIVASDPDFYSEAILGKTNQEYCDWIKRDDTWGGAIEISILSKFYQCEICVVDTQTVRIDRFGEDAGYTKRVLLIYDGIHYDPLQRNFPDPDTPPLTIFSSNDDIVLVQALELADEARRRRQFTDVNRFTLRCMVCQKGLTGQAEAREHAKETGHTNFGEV
Procedure, shortened: as §1

YPEL5 = YPEL5 (UniProt P62699)
Chain of YPEL5 (P62699 whole entry, looked up): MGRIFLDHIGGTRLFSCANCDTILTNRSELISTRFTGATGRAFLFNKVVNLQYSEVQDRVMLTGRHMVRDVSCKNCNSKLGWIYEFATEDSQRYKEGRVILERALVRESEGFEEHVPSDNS
Procedure, shortened: as §1

YWHAB = YWHAB (UniProt P31946)
Chain of YWHAB (P31946 whole entry, looked up): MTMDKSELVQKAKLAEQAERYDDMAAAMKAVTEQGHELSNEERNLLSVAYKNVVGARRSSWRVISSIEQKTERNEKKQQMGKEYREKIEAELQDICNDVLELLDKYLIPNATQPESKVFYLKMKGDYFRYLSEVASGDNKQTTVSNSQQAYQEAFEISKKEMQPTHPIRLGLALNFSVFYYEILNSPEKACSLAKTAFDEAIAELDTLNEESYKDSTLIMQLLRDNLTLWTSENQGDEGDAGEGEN
Procedure, shortened: as §1

YWHAQ = YWHAQ (UniProt P27348)
Procedure, shortened: as §1

YWHAZ [1] = biological target: YWHAZ (UniProt E7ESK7)
Procedure, shortened: as §1

YWHAZ [2] = biological target: YWHAZ (UniProt P63104)
Chain of YWHAZ (UniProt P63104) (P63104 whole entry, looked up): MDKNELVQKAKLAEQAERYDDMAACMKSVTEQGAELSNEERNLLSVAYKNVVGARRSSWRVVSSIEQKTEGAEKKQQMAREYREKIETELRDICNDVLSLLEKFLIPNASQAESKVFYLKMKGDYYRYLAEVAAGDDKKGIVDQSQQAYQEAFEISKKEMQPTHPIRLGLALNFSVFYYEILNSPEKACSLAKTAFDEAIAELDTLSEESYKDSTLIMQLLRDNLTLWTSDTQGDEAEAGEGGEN
Procedure, shortened: as §1

YY1 = YY1 (UniProt P25490)
Chain of YY1 (P25490 whole entry, looked up): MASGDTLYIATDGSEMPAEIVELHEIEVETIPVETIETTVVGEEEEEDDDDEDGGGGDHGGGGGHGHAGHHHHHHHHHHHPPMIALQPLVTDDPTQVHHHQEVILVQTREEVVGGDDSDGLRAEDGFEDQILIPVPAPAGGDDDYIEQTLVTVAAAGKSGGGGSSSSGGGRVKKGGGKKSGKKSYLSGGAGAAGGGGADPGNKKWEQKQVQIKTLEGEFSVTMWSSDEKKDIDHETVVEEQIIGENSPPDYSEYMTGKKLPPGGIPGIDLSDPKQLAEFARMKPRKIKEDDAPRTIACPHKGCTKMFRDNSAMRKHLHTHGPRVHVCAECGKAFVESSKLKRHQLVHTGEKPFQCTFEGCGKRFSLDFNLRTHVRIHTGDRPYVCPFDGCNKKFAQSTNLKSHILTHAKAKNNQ
Procedure, shortened: as §1

ZADH2 = ZADH2 (UniProt Q8N4Q0)
Chain of ZADH2 (Q8N4Q0 whole entry, looked up): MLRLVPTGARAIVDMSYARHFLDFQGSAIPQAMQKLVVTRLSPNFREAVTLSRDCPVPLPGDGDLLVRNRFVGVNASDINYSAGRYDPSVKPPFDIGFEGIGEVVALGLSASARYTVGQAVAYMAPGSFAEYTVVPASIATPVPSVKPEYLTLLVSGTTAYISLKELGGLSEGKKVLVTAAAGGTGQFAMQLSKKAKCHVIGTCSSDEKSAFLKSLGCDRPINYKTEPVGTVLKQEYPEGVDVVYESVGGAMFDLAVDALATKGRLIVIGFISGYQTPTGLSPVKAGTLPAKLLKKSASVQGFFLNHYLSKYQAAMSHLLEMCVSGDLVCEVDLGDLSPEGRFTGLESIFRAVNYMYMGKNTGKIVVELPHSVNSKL
Procedure, shortened: as §1

ZBTB21 = ZBTB21 (UniProt Q9ULJ3)
Procedure, shortened: as §1

ZBTB43 = ZBTB43 (UniProt O43298)
Procedure, shortened: as §1

ZC3H18 = ZC3H18 (UniProt Q86VM9)
Procedure, shortened: as §1

ZBTB17 isoform 2 = ZBTB17 isoform 2 (UniProt Q13105)
Procedure, shortened: as §1

Chain of YAE1 (Q9NRH1 whole entry, looked up): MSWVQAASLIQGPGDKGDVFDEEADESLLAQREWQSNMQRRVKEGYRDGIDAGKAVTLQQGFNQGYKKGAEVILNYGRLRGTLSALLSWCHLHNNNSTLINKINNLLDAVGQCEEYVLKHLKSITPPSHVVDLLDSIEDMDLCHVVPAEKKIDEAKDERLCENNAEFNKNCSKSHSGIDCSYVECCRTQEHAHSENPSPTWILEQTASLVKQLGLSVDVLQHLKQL

Row | SMILES | log2 fold change (YAE1) | log2 fold change (YBX1) | log2 fold change (YES1) | log2 fold change (YIPF4) | log2 fold change (YIPF5 isoform 3) | log2 fold change (YIPF6) | log2 fold change (YLPM1) | log2 fold change (YOD1) | log2 fold change (YPEL5) | log2 fold change (YWHAB) | log2 fold change (YWHAQ) | log2 fold change (YWHAZ [1]) | log2 fold change (YWHAZ [2]) | log2 fold change (YY1) | log2 fold change (ZADH2) | log2 fold change (ZBTB21) | log2 fold change (ZBTB43) | log2 fold change (ZC3H18) | log2 fold change (ZBTB17 isoform 2)
1 | Cc1cc(SCc2sc(-c3ccc(C(F)(F)F)cc3)nc2C)ccc1OCC(=O)O | 0.021 | -0.024 | 0.06 | -0.04 | 0.015 | -0.175 | 0 | 0.061 | 0.098 | 0.005 | 0.119 | -0.02 | 0.012 | 0.002 | -0.027 | 0.043 | 0.041 | -0.034 | –
2 | CS(=O)(=O)CCNCc1ccc(-c2ccc3ncnc(Nc4ccc(OCc5cccc(F)c5)c(Cl)c4)c3c2)o1 [lapatinib] | -0.052 | 0.317 | 0.057 | -0.13 | -0.163 | 0.061 | -0.028 | 0.01 | -0.113 | -0.016 | 0.219 | -0.051 | 0.197 | -0.023 | -0.049 | 0.032 | – | 0.111 | –
3 | Cc1nc(Nc2ncc(C(=O)Nc3c(C)cccc3Cl)s2)cc(N2CCN(CCO)CC2)n1 [dasatinib] | 0.152 | 0.167 | -0.737 (active) | 0.021 | 0.055 | 0.256 | -0.062 | -0.115 | -0.004 | 0.006 | -0.149 | -0.094 | -0.044 | -0.001 | 0.035 | -0.005 | -0.034 | 0.038 | –
4 | Cn1cncc1[C@@](N)(c1ccc(Cl)cc1)c1ccc2c(c1)c(-c1cccc(Cl)c1)cc(=O)n2C [tipifarnib] | -0.008 | 0.242 | -0.001 | 0.31 (active) | -0.059 | -0.035 | -0.048 | -0.048 | 0.125 | 0.059 | -0.112 | 0.127 | -0.123 | 0.009 | -0.053 | -0.02 | – | 0.111 | –
5 | CNC(=O)c1ccccc1Nc1nc(Nc2ccc(N3CCOCC3)cc2OC)ncc1Cl | -0.002 | 0.01 | -0.623 (active) | 0.062 | 0.088 | -0.006 | -0.006 | 0.011 | 0.08 | 0.019 | 0.049 | – | -0.013 | -0.046 | -0.051 | -0.012 | -0.007 | -0.01 | -0.041
6 | CC(C)(C)Cn1c(N)nc2ccc(-c3[nH]c(C(C)(C)C)nc3-c3ccc(F)cc3)nc21 [ralimetinib] | 0.023 | 0.082 | -0.09 | -0.099 | -0.292 | -0.045 | 0.043 | -0.001 | -0.111 | -0.063 | 0.237 | -0.031 | 0.145 | 0.002 | 0.169 | 0.121 | 0.012 | 0.03 | –
7 | CC[C@@H]1C(=O)N(C)c2cnc(Nc3ccc(C(=O)NC4CCN(C)CC4)cc3OC)nc2N1C1CCCC1 | -0.022 | 0.262 | 0.129 | 0.022 | 0.088 | -0.001 | -0.016 | -0.099 | 0.024 | -0.055 | -0.141 | 0.1 | -0.083 | -0.149 | 0.153 | – | -0.061 | -0.008 | –
8 | C[C@@H](N)c1ccc(C(=O)Nc2ccnc3[nH]ccc23)cc1 | 0.1 | 0.28 | 0 | -0.089 | -0.077 | -0.013 | -0.037 | -0.04 | 0.163 | -0.065 | -0.302 | 0.179 | -0.178 | -0.071 | -0.071 | 0.125 | -0.013 | -0.103 | –
9 | O=C(CCCCCCNC(=O)c1cnc(N(c2ccccc2)c2ccccc2Cl)nc1)NO [citarinostat] | 0.04 | -0.13 | 0.008 | 0.042 | 0.023 | 0.011 | 0.099 | 0.067 | -0.077 | 0.001 | 0.02 | -0.053 | -0.013 | 0.121 | 0.106 | – | -0.173 | 0.028 | –
10 | CNCc1ccc(-c2[nH]c3cc(F)cc4c3c2CCNC4=O)cc1 [rucaparib] | -0.078 | 0.253 | 0.169 | -0.028 | 0 | 0.055 | -0.07 | -0.041 | 0.002 | -0.078 | -0.016 | -0.057 | -0.041 | -0.05 | -0.071 | – | -0.272 | 0.029 | –
11 | CO[C@H]1C[C@@H]2CC[C@@H](C)[C@@](O)(O2)C(=O)C(=O)N2CCCC[C@H]2C(=O)O[C@H]([C@H](C)C[C@@H]2CC[C@H](n3cnnn3)[C@H](OC)C2)CC(=O)[C@H](C)/C=C(\C)[C@@H](O)[C@@H](OC)C(=O)[C@H](C)C[C@H](C)/C=C/C=C/C=C/1C [zotarolimus] | 0 | -0.048 | 0.053 | 0.015 | 0.006 | -0.026 | -0.001 | 0.05 | 0.05 | 0.015 | 0.196 | -0.072 | 0.107 | -0.01 | 0.07 | 0.004 | -0.036 | 0.041 | –
12 | CN1CC[C@H](c2c(O)cc(O)c3c(=O)cc(-c4ccccc4Cl)oc23)[C@H](O)C1 [alvocidib] | 0.249 (active) | 0.295 | -0.029 | 0.027 | 0.003 | 0.022 | 0 | -0.088 | -0.234 | -0.06 | -0.192 | -0.003 | -0.056 | -0.099 | -0.05 | -0.067 | 0.008 | -0.217 | –
13 | COC(=O)N[C@@H](C)CNc1nccc(-c2cn(C(C)C)nc2-c2cc(Cl)cc(NS(C)(=O)=O)c2F)n1 [encorafenib] | 0.007 | 0.041 | 0.242 | -0.038 | 0.012 | -0.042 | 0.052 | 0.02 | -0.001 | -0.003 | -0.016 | -0.156 | -0.031 | 0.066 | 0.045 | – | 0.065 | -0.03 | –
14 | CN1CCN(CCOc2cc(OC3CCOCC3)c3c(Nc4c(Cl)ccc5c4OCO5)ncnc3c2)CC1 [saracatinib] | 0.025 | -0.027 | -0.551 (active) | 0.072 | 0.007 | -0.023 | 0 | -0.034 | 0.069 | 0.014 | 0.234 | -0.076 | 0.064 | 0.047 | 0.005 | -0.149 | -0.147 | -0.072 | –
15 | CC[C@@H]1C(=O)N(C)c2cnc(Nc3ccc(C(=O)N[C@H]4CC[C@H](N5CCN(CC6CC6)CC5)CC4)cc3OC)nc2N1C(C)C [volasertib] | -0.101 | 0.508 | -0.038 | 0.134 | 0.058 | -0.037 | -0.265 (active) | -0.247 | -0.022 | 0.024 | -0.073 | -0.173 | -0.016 | -0.44 (active) | 0.754 (active) | -0.063 | – | -0.085 | –
16 | CN(C)CC(=O)Nc1ccc2[nH]c(=O)c3ccccc3c2c1 | -0.108 | -0.134 | -0.075 | 0.09 | 0.014 | -0.012 | -0.037 | 0.043 | 0.008 | -0.033 | 0.16 | – | 0.009 | -0.047 | 0.02 | 0.018 | -0.07 | -0.039 | –

Source: the supplement of paper PMC10849652
